In PMC7862700, “An all-to-all approach to the identification of sequence-specific readers for epigenetic DNA modifications on cytosine”:

How the values were obtained:
Experiment in all cases: DAPPL (digital affinity profiling via proximity ligation, sequencing); 10 mM Tris-HCl pH 7.5, 50 mM NaCl, 1 mM DTT, 4% glycerol, room temperature, 30 min; GST-TFs on glutathione beads, 16-mer random dsDNA library, 0.1% formaldehyde crosslink after washing; high values mean tight binding
Details in all cases: protein: recombinant; tags: N-terminal GST; dsDNA, one strand shown
ERF = target: T1, ERF (Homo sapiens, UniProt P50548 1-548)
T1 sequence: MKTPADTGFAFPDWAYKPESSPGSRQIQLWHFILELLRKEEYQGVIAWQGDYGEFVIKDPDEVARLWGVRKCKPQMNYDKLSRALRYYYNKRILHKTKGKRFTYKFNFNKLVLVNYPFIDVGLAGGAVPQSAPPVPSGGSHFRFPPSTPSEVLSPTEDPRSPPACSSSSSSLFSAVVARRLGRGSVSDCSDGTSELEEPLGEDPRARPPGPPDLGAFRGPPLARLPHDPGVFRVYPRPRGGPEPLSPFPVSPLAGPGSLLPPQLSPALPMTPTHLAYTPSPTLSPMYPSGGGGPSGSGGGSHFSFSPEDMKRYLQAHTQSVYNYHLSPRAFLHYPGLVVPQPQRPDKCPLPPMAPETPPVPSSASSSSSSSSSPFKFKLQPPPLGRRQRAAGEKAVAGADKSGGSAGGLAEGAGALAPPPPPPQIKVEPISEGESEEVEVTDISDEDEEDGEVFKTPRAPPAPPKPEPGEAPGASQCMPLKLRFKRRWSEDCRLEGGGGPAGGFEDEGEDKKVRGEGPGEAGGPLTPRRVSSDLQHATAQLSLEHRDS
How it was run: (§1)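 Beads coated with glutathione captured GST-fused human transcription factors that had been expressed in yeast, and the factors were then given DNA barcodes and pooled with a tag-only sample. The pools were incubated with 200 nmole of a random double-stranded 16-mer DNA library in Tris/NaCl/DTT/glycerol buffer for 30 min at room temperature, washed, crosslinked with 0.1% formaldehyde and proximity-ligated with BsaI/T4 ligase at 37 °C for 1 h. PCR amplification and Illumina NextSeq500 sequencing came last. Binding signal is each hexamer's read frequency for a factor divided by its frequency for the tag-only sample.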

ETV3L = target: T2, ETV3L (Homo sapiens, UniProt Q6ZN32 1-361)
T2 sequence: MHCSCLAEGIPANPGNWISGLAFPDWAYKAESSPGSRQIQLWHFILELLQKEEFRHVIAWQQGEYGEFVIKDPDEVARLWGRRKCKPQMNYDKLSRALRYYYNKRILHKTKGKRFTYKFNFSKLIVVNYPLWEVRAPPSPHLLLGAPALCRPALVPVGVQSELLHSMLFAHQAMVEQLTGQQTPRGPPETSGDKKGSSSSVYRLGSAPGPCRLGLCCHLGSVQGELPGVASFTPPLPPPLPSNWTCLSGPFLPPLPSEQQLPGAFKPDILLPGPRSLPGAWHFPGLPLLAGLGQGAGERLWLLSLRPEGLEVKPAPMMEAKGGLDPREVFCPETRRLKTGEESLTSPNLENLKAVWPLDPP
How it was run: as §1

ETS2 = target: T3, ETS2 (Homo sapiens, UniProt P15036 1-469)
T3 sequence: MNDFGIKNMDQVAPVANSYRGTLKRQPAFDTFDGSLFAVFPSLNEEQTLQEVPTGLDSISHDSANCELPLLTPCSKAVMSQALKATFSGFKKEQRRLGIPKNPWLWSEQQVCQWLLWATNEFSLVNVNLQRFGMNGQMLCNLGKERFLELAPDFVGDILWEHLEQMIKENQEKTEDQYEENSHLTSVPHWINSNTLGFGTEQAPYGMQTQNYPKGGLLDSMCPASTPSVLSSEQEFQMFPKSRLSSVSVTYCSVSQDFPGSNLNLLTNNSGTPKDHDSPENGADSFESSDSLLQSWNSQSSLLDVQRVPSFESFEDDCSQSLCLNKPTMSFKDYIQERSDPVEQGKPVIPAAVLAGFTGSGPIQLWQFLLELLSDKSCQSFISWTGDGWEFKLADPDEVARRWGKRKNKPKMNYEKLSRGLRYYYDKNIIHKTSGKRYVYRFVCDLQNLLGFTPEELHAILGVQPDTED
How it was run: as §1

SPDEF = target: T4, SPDEF (Homo sapiens, UniProt O95238 1-335)
T4 sequence: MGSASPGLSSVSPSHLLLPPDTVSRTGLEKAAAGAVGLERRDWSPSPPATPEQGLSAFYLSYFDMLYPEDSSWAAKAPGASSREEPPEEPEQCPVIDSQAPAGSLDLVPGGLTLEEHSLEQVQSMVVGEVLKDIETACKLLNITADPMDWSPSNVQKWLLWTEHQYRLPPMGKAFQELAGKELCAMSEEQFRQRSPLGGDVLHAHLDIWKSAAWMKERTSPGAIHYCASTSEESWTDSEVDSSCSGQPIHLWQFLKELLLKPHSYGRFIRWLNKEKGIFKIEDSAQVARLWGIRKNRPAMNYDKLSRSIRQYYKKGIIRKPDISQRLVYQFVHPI
How it was run: as §1

ETV7 = target: T5, ETV7 (Homo sapiens, UniProt Q9Y603 1-341)
T5 sequence: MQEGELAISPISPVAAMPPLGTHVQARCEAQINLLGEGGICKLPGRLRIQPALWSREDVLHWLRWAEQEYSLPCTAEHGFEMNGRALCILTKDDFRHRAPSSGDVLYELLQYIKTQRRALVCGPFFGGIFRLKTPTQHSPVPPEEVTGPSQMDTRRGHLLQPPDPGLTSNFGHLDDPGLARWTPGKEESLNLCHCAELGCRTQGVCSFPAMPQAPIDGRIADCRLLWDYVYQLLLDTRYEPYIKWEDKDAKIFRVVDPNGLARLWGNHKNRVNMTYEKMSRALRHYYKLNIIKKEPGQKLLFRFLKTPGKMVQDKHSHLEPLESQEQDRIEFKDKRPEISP
How it was run: as §1

ELF5 = target: T6, ELF5 (Homo sapiens, UniProt Q9UKW6-2 1-255)
T6 sequence: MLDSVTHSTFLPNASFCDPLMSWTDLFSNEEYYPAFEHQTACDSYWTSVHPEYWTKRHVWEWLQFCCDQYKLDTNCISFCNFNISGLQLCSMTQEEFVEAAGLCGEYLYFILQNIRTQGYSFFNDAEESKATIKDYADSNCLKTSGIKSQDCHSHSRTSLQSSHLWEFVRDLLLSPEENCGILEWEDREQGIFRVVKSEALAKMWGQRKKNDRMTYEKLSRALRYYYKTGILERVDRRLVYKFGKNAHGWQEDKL
How it was run: as §1

ETV3 = target: T7, ETV3 (Homo sapiens, UniProt P41162-2 1-143)
T7 sequence: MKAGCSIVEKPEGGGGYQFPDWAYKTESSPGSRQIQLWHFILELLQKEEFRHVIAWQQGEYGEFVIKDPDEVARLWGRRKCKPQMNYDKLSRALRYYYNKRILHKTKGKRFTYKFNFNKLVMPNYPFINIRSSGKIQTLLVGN
How it was run: as §1

ETV6 = ETV6 (Homo sapiens, UniProt P41212 1-452)
ETV6, sequence (P41212 whole entry): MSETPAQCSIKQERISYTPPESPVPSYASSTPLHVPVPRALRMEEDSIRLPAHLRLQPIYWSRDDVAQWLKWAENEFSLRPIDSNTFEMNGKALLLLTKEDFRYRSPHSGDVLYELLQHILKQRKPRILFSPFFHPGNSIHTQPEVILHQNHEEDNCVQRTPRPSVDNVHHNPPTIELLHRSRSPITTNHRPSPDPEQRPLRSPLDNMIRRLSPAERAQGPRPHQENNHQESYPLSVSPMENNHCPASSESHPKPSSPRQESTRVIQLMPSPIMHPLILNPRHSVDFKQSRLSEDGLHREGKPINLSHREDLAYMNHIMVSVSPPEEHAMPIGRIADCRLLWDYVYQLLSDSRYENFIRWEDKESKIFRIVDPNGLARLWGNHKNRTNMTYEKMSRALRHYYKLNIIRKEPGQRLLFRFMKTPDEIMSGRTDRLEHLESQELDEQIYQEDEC
How it was run: as §1

Sequence	binding signal (ERF)	binding signal (ETV3L)	binding signal (ETS2)	binding signal (SPDEF)	binding signal (ETV7)	binding signal (ELF5)	binding signal (ETV3)	binding signal (ETV6)
ACTACA	1.13 fold enrichment (6-mer frequency, TF over GST control)	1.22 fold enrichment (6-mer frequency, TF over GST control)	1.15 fold enrichment (6-mer frequency, TF over GST control)	1.28 fold enrichment (6-mer frequency, TF over GST control)	1.11 fold enrichment (6-mer frequency, TF over GST control)	1.24 fold enrichment (6-mer frequency, TF over GST control)	1.19 fold enrichment (6-mer frequency, TF over GST control)	1.19 fold enrichment (6-mer frequency, TF over GST control)
CCATCT	1.41 fold enrichment (6-mer frequency, TF over GST control)	1.35 fold enrichment (6-mer frequency, TF over GST control)	1.35 fold enrichment (6-mer frequency, TF over GST control)	1.11 fold enrichment (6-mer frequency, TF over GST control)	1.33 fold enrichment (6-mer frequency, TF over GST control)	1.27 fold enrichment (6-mer frequency, TF over GST control)	1.25 fold enrichment (6-mer frequency, TF over GST control)	1.25 fold enrichment (6-mer frequency, TF over GST control)
AGTACT	1.11 fold enrichment (6-mer frequency, TF over GST control)	1.12 fold enrichment (6-mer frequency, TF over GST control)	1.23 fold enrichment (6-mer frequency, TF over GST control)	1.33 fold enrichment (6-mer frequency, TF over GST control)	1.3 fold enrichment (6-mer frequency, TF over GST control)	1.53 fold enrichment (6-mer frequency, TF over GST control)	1.28 fold enrichment (6-mer frequency, TF over GST control)	1.62 fold enrichment (6-mer frequency, TF over GST control)
CACATC	1.39 fold enrichment (6-mer frequency, TF over GST control)	1.41 fold enrichment (6-mer frequency, TF over GST control)	1.38 fold enrichment (6-mer frequency, TF over GST control)	2.09 fold enrichment (6-mer frequency, TF over GST control)	1.38 fold enrichment (6-mer frequency, TF over GST control)	1.42 fold enrichment (6-mer frequency, TF over GST control)	1.49 fold enrichment (6-mer frequency, TF over GST control)	1.5 fold enrichment (6-mer frequency, TF over GST control)
CACCCC	1.36 fold enrichment (6-mer frequency, TF over GST control)	1.34 fold enrichment (6-mer frequency, TF over GST control)	1.22 fold enrichment (6-mer frequency, TF over GST control)	1.24 fold enrichment (6-mer frequency, TF over GST control)	1.11 fold enrichment (6-mer frequency, TF over GST control)	1.16 fold enrichment (6-mer frequency, TF over GST control)	1.27 fold enrichment (6-mer frequency, TF over GST control)	1.14 fold enrichment (6-mer frequency, TF over GST control)
GCTTAG	1.2 fold enrichment (6-mer frequency, TF over GST control)	1.12 fold enrichment (6-mer frequency, TF over GST control)	1.11 fold enrichment (6-mer frequency, TF over GST control)	1.17 fold enrichment (6-mer frequency, TF over GST control)	1.13 fold enrichment (6-mer frequency, TF over GST control)	1.01 fold enrichment (6-mer frequency, TF over GST control)	1.19 fold enrichment (6-mer frequency, TF over GST control)	1.07 fold enrichment (6-mer frequency, TF over GST control)
CGTATC	1.15 fold enrichment (6-mer frequency, TF over GST control)	1.24 fold enrichment (6-mer frequency, TF over GST control)	1.11 fold enrichment (6-mer frequency, TF over GST control)	1.57 fold enrichment (6-mer frequency, TF over GST control)	1.1 fold enrichment (6-mer frequency, TF over GST control)	1.19 fold enrichment (6-mer frequency, TF over GST control)	1.28 fold enrichment (6-mer frequency, TF over GST control)	1.09 fold enrichment (6-mer frequency, TF over GST control)
ATCATA	1.12 fold enrichment (6-mer frequency, TF over GST control)	1.12 fold enrichment (6-mer frequency, TF over GST control)	1.03 fold enrichment (6-mer frequency, TF over GST control)	1.03 fold enrichment (6-mer frequency, TF over GST control)	1.1 fold enrichment (6-mer frequency, TF over GST control)	1.11 fold enrichment (6-mer frequency, TF over GST control)	1.09 fold enrichment (6-mer frequency, TF over GST control)	1.1 fold enrichment (6-mer frequency, TF over GST control)
CTATTG	1.37 fold enrichment (6-mer frequency, TF over GST control)	1.27 fold enrichment (6-mer frequency, TF over GST control)	1.35 fold enrichment (6-mer frequency, TF over GST control)	1.18 fold enrichment (6-mer frequency, TF over GST control)	1.25 fold enrichment (6-mer frequency, TF over GST control)	1.23 fold enrichment (6-mer frequency, TF over GST control)	1.42 fold enrichment (6-mer frequency, TF over GST control)	1.35 fold enrichment (6-mer frequency, TF over GST control)
TATCGC	1.18 fold enrichment (6-mer frequency, TF over GST control)	1.15 fold enrichment (6-mer frequency, TF over GST control)	1.1 fold enrichment (6-mer frequency, TF over GST control)	1.17 fold enrichment (6-mer frequency, TF over GST control)	1 fold enrichment (6-mer frequency, TF over GST control)	1.19 fold enrichment (6-mer frequency, TF over GST control)	1.13 fold enrichment (6-mer frequency, TF over GST control)	1.08 fold enrichment (6-mer frequency, TF over GST control)
GACATT	1.22 fold enrichment (6-mer frequency, TF over GST control)	1.17 fold enrichment (6-mer frequency, TF over GST control)	1.11 fold enrichment (6-mer frequency, TF over GST control)	1.13 fold enrichment (6-mer frequency, TF over GST control)	1.07 fold enrichment (6-mer frequency, TF over GST control)	1.17 fold enrichment (6-mer frequency, TF over GST control)	1.21 fold enrichment (6-mer frequency, TF over GST control)	1.26 fold enrichment (6-mer frequency, TF over GST control)
CAATGC	1.08 fold enrichment (6-mer frequency, TF over GST control)	1.15 fold enrichment (6-mer frequency, TF over GST control)	1.15 fold enrichment (6-mer frequency, TF over GST control)	1.2 fold enrichment (6-mer frequency, TF over GST control)	1.24 fold enrichment (6-mer frequency, TF over GST control)	1.13 fold enrichment (6-mer frequency, TF over GST control)	1.2 fold enrichment (6-mer frequency, TF over GST control)	1.24 fold enrichment (6-mer frequency, TF over GST control)
TACTGG	1.16 fold enrichment (6-mer frequency, TF over GST control)	1.11 fold enrichment (6-mer frequency, TF over GST control)	1.08 fold enrichment (6-mer frequency, TF over GST control)	1.05 fold enrichment (6-mer frequency, TF over GST control)	1.12 fold enrichment (6-mer frequency, TF over GST control)	1.04 fold enrichment (6-mer frequency, TF over GST control)	1.11 fold enrichment (6-mer frequency, TF over GST control)	1.15 fold enrichment (6-mer frequency, TF over GST control)
CACGAA	1.18 fold enrichment (6-mer frequency, TF over GST control)	1.01 fold enrichment (6-mer frequency, TF over GST control)	1.12 fold enrichment (6-mer frequency, TF over GST control)	1.08 fold enrichment (6-mer frequency, TF over GST control)	1.16 fold enrichment (6-mer frequency, TF over GST control)	1.02 fold enrichment (6-mer frequency, TF over GST control)	1.05 fold enrichment (6-mer frequency, TF over GST control)	1.07 fold enrichment (6-mer frequency, TF over GST control)
AACCGG	1.42 fold enrichment (6-mer frequency, TF over GST control)	1.43 fold enrichment (6-mer frequency, TF over GST control)	1.46 fold enrichment (6-mer frequency, TF over GST control)	1.8 fold enrichment (6-mer frequency, TF over GST control)	1.36 fold enrichment (6-mer frequency, TF over GST control)	1.52 fold enrichment (6-mer frequency, TF over GST control)	1.6 fold enrichment (6-mer frequency, TF over GST control)	1.5 fold enrichment (6-mer frequency, TF over GST control)
